The test system of assay [1] is Plasmodium falciparum Sir2 (PF13_0152, Sir2A). The assay is described as follows: Plasmodium falciparum Sir2A binding compounds – biochemical, small-molecule microarray, 635 nm fluorescence, primary screen (AID 1098).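 Note: score merges spot fluorescence intensity with its signal-to-noise ratio.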 To be noted: fluorescence 635 nm, higher = more signal.
Assay [2] is described as follows: probe aDKK1 binding to arrayed compounds – biochemical, biotinylated probe, 635/667 nm fluorescence, primary screen (AID 1099).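 Note: score merges 667nm spot fluorescence with signal to noise across triplicate slides.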 To be noted: small-molecule microarray, higher = more signal.
A short description of assay [3]: probe aCHRDL2 binding to arrayed compounds – biochemical, biotinylated probe, 635/667 nm fluorescence, primary screen (AID 1100). To be noted: small-molecule microarray, higher = more signal.
The nature of assay [4]: change in splice reporter luminescence, either direction, cell-based, HEK293, spliceosome inhibition project, primary screen (AID 1101).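 Note: HEK293 cells carrying a splicing-competent luciferase reporter gene; test concentration not given here.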 As to conditions: HEK293 splicing luciferase reporter, 24 h, higher = more signal, called active from +8 up or from −8 down. For orientation: A reporter such as luciferase makes a cellular process visible.
Assay [5] has as its target Fibroblast growth factor 10 (Homo sapiens) (UniProt O15520). The assay is described as follows: compounds binding fibroblast growth factor 10 – biochemical, small-molecule microarray, 635 nm fluorescence, primary screen (AID 1102). To be noted: FGF10 binding, fluorescence 635 nm, higher = more signal.
For assay [6], the system named is glycogen synthase kinase-3 (GSK3A per assay name; protocol says GSK3B). The assay is described as follows: compounds binding glycogen synthase kinase-3 – biochemical, small-molecule microarray, 635 nm fluorescence, GSK3A, primary screen (AID 1103). Note: the record names both GSK3A and GSK3B. As to conditions: fluorescence 635 nm, higher = more signal.
Assay [7] deals with Epidermal growth factor receptor (Homo sapiens) (UniProt P00533). Nature of the assay: compounds binding epidermal growth factor receptor – biochemical, small-molecule microarray, 635 nm fluorescence, primary screen (AID 1104).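 Note: score merges 667 nm emission intensity with spot signal to noise over triplicate slides.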 As to conditions: EGFR binding, higher = more signal.
Sequence of Epidermal growth factor receptor (Homo sapiens) (P00533 whole entry, looked up): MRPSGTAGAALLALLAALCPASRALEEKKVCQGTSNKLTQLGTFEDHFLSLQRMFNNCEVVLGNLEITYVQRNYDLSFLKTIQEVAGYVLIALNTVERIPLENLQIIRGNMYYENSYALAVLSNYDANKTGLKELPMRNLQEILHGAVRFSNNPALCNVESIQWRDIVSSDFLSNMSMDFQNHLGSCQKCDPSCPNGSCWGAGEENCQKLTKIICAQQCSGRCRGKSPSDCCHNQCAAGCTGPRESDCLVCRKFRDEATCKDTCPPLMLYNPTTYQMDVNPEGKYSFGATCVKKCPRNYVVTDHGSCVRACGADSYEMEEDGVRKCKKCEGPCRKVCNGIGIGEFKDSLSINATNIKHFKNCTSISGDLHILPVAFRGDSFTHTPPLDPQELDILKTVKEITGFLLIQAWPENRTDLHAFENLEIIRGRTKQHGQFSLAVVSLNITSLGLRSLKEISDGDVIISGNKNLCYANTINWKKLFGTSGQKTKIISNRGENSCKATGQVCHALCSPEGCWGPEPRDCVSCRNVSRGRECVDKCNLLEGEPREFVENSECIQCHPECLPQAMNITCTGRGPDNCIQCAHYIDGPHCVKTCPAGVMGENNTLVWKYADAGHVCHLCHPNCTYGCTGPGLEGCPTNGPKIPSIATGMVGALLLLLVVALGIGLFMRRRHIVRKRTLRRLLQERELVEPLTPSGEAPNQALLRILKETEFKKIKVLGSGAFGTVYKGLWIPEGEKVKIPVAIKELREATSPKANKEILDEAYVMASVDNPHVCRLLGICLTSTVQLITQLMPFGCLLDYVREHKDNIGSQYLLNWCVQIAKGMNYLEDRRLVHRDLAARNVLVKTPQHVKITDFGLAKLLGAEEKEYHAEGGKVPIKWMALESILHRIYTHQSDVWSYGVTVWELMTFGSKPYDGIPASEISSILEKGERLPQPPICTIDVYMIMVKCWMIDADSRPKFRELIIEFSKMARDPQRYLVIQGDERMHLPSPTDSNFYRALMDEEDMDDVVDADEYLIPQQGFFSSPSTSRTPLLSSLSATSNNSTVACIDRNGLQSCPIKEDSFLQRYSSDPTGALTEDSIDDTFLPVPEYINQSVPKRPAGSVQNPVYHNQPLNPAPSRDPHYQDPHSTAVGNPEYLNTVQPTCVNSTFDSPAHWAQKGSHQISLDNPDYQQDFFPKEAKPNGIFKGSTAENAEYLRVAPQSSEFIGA
Assay [8] addresses Follistatin-related protein 3 (Homo sapiens) (UniProt O95633). The assay is described as follows: compounds binding follistatin-related protein 3 – biochemical, small-molecule microarray, 635 nm fluorescence, primary screen (AID 1105).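 Note: score merges emission near 667 nm and signal to noise per printed spot across three slides.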 As to conditions: FSTL3 binding, higher = more signal.
Assay [9] has as its target Dickkopf-related protein 1 (Homo sapiens) (UniProt O94907). The assay is described as follows: small molecules binding DKK1 protein – biochemical, small-molecule microarray, 635 nm fluorescence scan, primary screen (AID 1106).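 Note: score merges emission near 667 nm with signal to noise over three replicate slides.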 To be noted: higher = more signal.
Assay [10] relates to Inhibin beta A chain (activin A). The assay is described as follows: small molecules binding activin A – biochemical, small-molecule microarray, 635 nm fluorescence scan, primary screen (AID 1107).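 Note: mouse activin A protein probed at 4.33 µg/mL on printed slides; score merges bound-protein fluorescence near 667 nm with spot signal-to-noise.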 To be noted: INHBA, higher = more signal.
Assay [11] has as its system Human papillomavirus type 1a protein E7 (residues 44-93). Nature of the assay: small molecules binding HPV E7 44-93 – biochemical, small-molecule microarray, residues 44-93, 635 nm fluorescence, primary screen (AID 1108).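 Note: E7 fragment applied at 1 µg/mL in TBST for 1 h at 4 C; score combines spot fluorescence with its signal to noise ratio.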 To be noted: fluorescence 635 nm, higher = more signal.
The nature of assay [12]: hepatitis C replication reporter changes, two-sided – Huh7 cells, luciferase reporter, HCV replication inhibitor project, primary screen (AID 1109).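 Note: huh7 hepatoma cells harbouring a luciferase neomycin HCV replicon reporter; luciferase luminescence as measure of HCV replicon replication; test concentration not given here.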 To be noted: Huh7 HCV replicon luciferase reporter, 48 h; higher = more signal.
Assay [13] concerns the target Left-right determination factor 2 (Homo sapiens) (UniProt O00292). Nature of the assay: small molecules binding LEFTY2 protein – biochemical, small-molecule microarray, 635 nm fluorescence scan, primary screen (AID 1110). To be noted: higher = more signal.
Assay [14] addresses Calmodulin-1 (Homo sapiens) (UniProt P0DP23). Nature of the assay: small molecules binding calmodulin-1 with EGTA – biochemical, small-molecule microarray, Cy5-labelled CALM1, profiling panel (AID 1111).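 Note: labelled calmodulin applied in Tris saline Tween buffer holding calcium plus EGTA and DTT.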 As to conditions: Cy5-CALM1 binding fluorescence, higher = more signal.
For assay [15] the target is unchanged. The assay is described as follows: small molecules binding Ca-loaded calmodulin-1 – biochemical, small-molecule microarray, Cy5-labelled CALM1, plus calcium, artefact control for SMM control-protein annotation, profiling panel (AID 1112).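 Note: score merges spot fluorescence with signal to noise from triplicate slides.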 As to conditions: Cy5-CALM1 binding fluorescence, higher = more signal.
Assay [16] can be described thus: probe aWnt5a binding to arrayed compounds – biochemical, biotinylated probe, 635/667 nm fluorescence, primary screen (AID 1113).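 Note: score merges 667 nm fluorescence intensity with signal-to-noise per printed feature.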 To be noted: small-molecule microarray, higher = more signal.
The nature of assay [17]: probe aShh binding to arrayed compounds – biochemical, biotinylated probe, 635/667 nm fluorescence, primary screen (AID 1114).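 Note: probe is biotin-labelled aShh protein from a stem cell growth factor screen; measures binding of labelled protein to compounds printed on the slide; score merges feature fluorescence at 667 nm with signal-to-noise.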 As to conditions: small-molecule microarray, higher = more signal.
A short description of assay [18]: probe aNog binding to arrayed compounds – biochemical, biotinylated probe, 635/667 nm fluorescence, primary screen (AID 1115).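 Note: probe is biotinylated aNog protein used at 0.15 µg/mL for 1 h at 4 C; z-score combines 667 nm fluorescence of each spot with its signal to noise.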 To be noted: small-molecule microarray, higher = more signal.
For assay [19], the target named is Torsin-1A-interacting protein 1 (Homo sapiens) (UniProt Q5JTV8). Nature of the assay: compound microarray binding of lysate hLAP1 – cell lysate, small-molecule microarray, COS7 lysate, 635/667 nm fluorescence, primary screen (AID 1116). To be noted: 635 nm fluorescence, higher = more signal.
Sequence of Torsin-1A-interacting protein 1 (Homo sapiens) (Q5JTV8 whole entry, looked up): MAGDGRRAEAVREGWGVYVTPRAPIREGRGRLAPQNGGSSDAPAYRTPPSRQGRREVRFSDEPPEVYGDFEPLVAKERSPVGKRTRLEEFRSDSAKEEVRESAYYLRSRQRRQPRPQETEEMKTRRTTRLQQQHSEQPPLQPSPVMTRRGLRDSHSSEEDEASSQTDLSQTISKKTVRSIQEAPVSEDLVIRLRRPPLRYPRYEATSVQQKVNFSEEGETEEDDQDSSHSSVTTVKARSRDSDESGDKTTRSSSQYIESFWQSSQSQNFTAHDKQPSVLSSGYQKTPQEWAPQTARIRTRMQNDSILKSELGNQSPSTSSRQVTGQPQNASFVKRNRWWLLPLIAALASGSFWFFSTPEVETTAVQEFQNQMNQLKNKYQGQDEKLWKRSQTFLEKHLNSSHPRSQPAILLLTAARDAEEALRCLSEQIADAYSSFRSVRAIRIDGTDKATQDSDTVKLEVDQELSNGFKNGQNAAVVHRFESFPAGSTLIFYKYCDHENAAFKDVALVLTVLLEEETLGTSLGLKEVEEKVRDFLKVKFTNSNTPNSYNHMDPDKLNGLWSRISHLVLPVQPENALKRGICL
The target of assay [20] is Alpha-bungarotoxin (Bungarus multicinctus) (UniProt P60615). Nature of the assay: compounds binding labelled alpha-BTX control protein – biochemical, small-molecule microarray, Alexa647 label, 635/667 nm fluorescence, artefact control for SMM control protein annotation, profiling panel (AID 1117). To be noted: alpha-BTX-A647 binding fluorescence, higher = more signal.
Sequence of Alpha-bungarotoxin (Bungarus multicinctus) (P60615 whole entry, looked up): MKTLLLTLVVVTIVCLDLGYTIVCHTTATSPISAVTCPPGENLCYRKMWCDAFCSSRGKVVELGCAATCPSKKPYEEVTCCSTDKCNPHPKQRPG

Active and inactive are the calls of the source.

Sequence of Fibroblast growth factor 10 (Homo sapiens) (O15520 whole entry, looked up): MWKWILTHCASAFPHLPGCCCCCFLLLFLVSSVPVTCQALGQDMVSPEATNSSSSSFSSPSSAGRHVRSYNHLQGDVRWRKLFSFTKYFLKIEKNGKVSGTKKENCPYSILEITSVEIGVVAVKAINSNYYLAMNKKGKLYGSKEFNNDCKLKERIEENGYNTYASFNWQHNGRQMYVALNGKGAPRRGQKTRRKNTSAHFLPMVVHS
Sequence of Left-right determination factor 2 (Homo sapiens) (O00292 whole entry, looked up): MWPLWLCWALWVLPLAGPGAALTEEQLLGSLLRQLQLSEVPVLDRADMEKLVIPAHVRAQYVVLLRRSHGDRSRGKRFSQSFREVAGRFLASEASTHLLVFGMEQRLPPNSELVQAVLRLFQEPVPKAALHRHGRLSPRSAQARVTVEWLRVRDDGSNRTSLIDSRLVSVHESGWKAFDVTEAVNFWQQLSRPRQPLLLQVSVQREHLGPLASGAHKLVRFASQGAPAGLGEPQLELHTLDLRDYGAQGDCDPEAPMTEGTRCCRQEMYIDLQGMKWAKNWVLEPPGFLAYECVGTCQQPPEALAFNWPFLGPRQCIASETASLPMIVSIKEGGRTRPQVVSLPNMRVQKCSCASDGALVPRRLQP
Sequence of Follistatin-related protein 3 (Homo sapiens) (O95633 whole entry, looked up): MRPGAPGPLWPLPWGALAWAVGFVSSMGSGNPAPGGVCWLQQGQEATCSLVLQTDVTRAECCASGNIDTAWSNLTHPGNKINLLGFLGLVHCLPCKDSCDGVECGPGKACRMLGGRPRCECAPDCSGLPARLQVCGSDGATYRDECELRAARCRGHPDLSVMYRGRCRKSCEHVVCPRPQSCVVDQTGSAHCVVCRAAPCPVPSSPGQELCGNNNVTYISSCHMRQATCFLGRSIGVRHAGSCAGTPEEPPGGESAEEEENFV
Sequence of Dickkopf-related protein 1 (Homo sapiens) (O94907 whole entry, looked up): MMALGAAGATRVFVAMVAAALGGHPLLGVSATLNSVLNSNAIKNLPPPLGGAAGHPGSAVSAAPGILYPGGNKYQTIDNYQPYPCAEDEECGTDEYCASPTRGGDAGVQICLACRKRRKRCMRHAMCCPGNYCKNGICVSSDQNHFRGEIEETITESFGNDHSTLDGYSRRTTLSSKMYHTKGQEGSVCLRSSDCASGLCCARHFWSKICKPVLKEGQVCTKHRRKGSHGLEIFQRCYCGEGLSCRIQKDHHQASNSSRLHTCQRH

As to `CN(C)CCCNC(=O)[C@@]1(c2ccc([N+](=O)[O-])cc2)CC(=O)N(CC23CC4CC(CC(C4)C2)C3)[C@@H]1c1ccc(CO)cc1`, the composite z-score in assay [1] came to 1.72; in assay [2], 0.774; in assay [3], 0.811; in assay [5], 0.239; in assay [6], 1.32; in assay [7], 0.201. Moreover, the composite z-score is 0.996 in assay [8]; 0.54 in assay [9]; 1.14 in [10]; 1.23 in assay [11]; 0.364 in assay [13]; 1.43 in [14]. The composite z-score was 0.398 in assay [15]; 0.249 in assay [16]; 0.806 in assay [17]; 2.24 in [18]; 2.35 in assay [19]; 1.83 in [20]. In addition, the z-score in assay [4] was -0.102 (inactive); in assay [12], -3.26.
Consider `C=C(COC)/C(=C/C[C@@H](OC(=O)c1ccncc1)c1ccc(OCCO)cc1)c1cnc2ccccc2c1`, for which the composite z-score in assay [1] was 0.212; in [2], 0.0923; in assay [3] it was -0.0001; in assay [5], 1.46; in assay [6], 1.3; in assay [7], 1.35. The composite z-score in assay [8] worked out at 1.58; in assay [9], 0.99; in assay [10] it was 1.95; in [11], 1.3; in [13], 1.12; in assay [14] it was 0.695. Moreover, the composite z-score in assay [15] was -0.604; in [16], 0.0151; in assay [17] it was -0.167; in assay [18], 0.827; in [19], 1.66; in assay [20], 1.5. Also, the z-score in [4] is -0.275 (inactive); in assay [12], -1.59.
On to `COc1ccc([Si](C)(C)[C@@H]2[C@@H](CCn3cc([C@H](O)c4ccccc4)nn3)O[C@]3(C(=O)N(Cc4ccc(N5CCOC5=O)cc4)c4ccccc43)[C@H]2C)cc1`, for which the composite z-score in assay [1] was 0.972; in assay [2], -0.168; in [3] it was -0.528; in assay [5] it was 0.953; in [6], 0.426; in assay [7], 0.664. In addition, the composite z-score in assay [8] was determined as 1.02; in assay [9] it was 0.757; in [10], 0.504; in assay [11] it was 1.11; in assay [13] it was 0.846; in assay [14], 0.142. Also, the composite z-score in [15] was -0.488; in assay [16], -0.0179; in assay [17] it was 0.0224; in assay [18], -0.0675; in assay [19], 1.74; in assay [20] it was 1.06. In addition, the z-score in assay [4] was -0.242 (inactive); in [12] it was -2.29.
Consider `COCCCNC(=O)[C@@]1(Sc2ccc(C)cc2)CC(=O)N(Cc2cc(C(F)(F)F)cc(C(F)(F)F)c2)[C@@H]1c1ccc(CO)cc1`, for which the composite z-score in [1] was 1.08; in assay [2] it was -0.0248; in assay [3], -0.0087; in assay [5], 0.327; in assay [6], -0.257; in [7], -0.107. Moreover, the composite z-score in [8] was 1.01; in assay [9], 0.585; in [10] it was 0.612; in assay [11], 1.07; in assay [13] it was -0.223; in assay [14] it was 0.0267. The composite z-score was -0.683 in assay [15]; -0.096 in assay [16]; 0.0136 in [17]; -0.0069 in assay [18]; 0.156 in assay [19]; 2.13 in assay [20]. Besides, the figures for the z-score in assay [4] and in assay [12] were 0.261 (inactive) and -0.168, respectively.
Regarding `C=CCOC(=O)[C@H]1[C@@H]2C(=O)O[C@@H](c3ccccc3)[C@@H](c3ccccc3)N2[C@@H](c2ccc(OCCOC(=O)[C@H]3C[C@H]4C(=O)N[C@@H](Cc5ccccc5)C(=O)N4[C@H]3c3ccc(O)cc3)cc2)[C@]12C(=O)Nc1ccc(I)cc12`, the composite z-score in assay [1] is 1.34; in assay [2] it was -0.188; in [3], -0.485; in assay [5] it was 1.26; in [6], 0.98; in assay [7] it was 0.625. For the same molecule, the composite z-score was 1.46 in assay [8]; 1.27 in [9]; 0.0385 in assay [10]; 1.39 in assay [11]; 0.537 in [13]; 0.43 in assay [14]. The composite z-score in assay [15] is 0.0144; in [16] it was 0.0169; in assay [17], -0.333; in assay [18], -0.174; in assay [19], 0.791; in [20], 0.897. The z-score was 0.354 (inactive) in assay [4] and -1.41 in assay [12].
Regarding `C=CCNC(=O)[C@@H]1[C@H]2C(=O)O[C@H](c3ccccc3)[C@H](c3ccccc3)N2[C@H](c2ccccc2OCCO)[C@@]12C(=O)N(C(=O)OCCOC)c1ccc(C#CC3=CCCCC3)cc12`, the composite z-score was determined as 1.26 in assay [1]; 0.057 in assay [2]; 0.144 in assay [3]; 1.15 in assay [5]; 1.16 in [6]; 0.469 in assay [7]. Also, the composite z-score in assay [8] was 0.831; in [9] it was 0.373; in assay [10], -0.0496; in [11], 0.829; in assay [13], 0.167; in assay [14], 0.743. Moreover, the composite z-score in assay [15] is -0.0835; in [16] it was -0.124; in assay [17], -0.0553; in assay [18], 0.394; in assay [19], 1.15; in [20] it was 1.59. In addition, the figures for the z-score in assay [4] and in [12] were -1.1 (inactive) and -2.12, respectively.

These data come from PubChem BioAssay.
